# Experimental data from PubChem BioAssay (NCATS).
# Results filed as inconclusive are left out. Values without a mark were called inactive. Calls of active or inactive are those of the source. Calls follow the shape of the dose curve; as a rule, active = well fitted inhibition curve with a large enough effect; inconclusive = small, poorly fitted or top-dose-only effect; inactive = flat fitted curve, though single readings scatter. Where a SMILES comes first, the peptide text is derived from it. Bridges are numbered along the chain shown (N, C = ends). [ ]: non-standard residue; d: D form. NMeY = CN[CH](Cc1ccc(O)cc1)C(=O)O
# Test: P-glycoprotein substrates identified in KB-8-5-11 adenocarcinoma cell line, qHTS therapeutic library screen (AID 1346987); also: nearly all actives have a fitted effect of over 65% in size
# Conditions: KB-8-5-11 (P-gp overexpressing) viability, CellTiter-Glo, 72 h; series mostly up to 44.5 µM; activity change, negative = cytotoxicity: at the top concentration
# Summary of the method: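 Luminescence from CellTiter-Glo, read 5 min after addition, quantified survival of KB-8-5-11 (P-gp-overexpressing) cells exposed to compounds for 72 h. AC50 was derived from concentration-response curves.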
# % is scaled to controls: 0 for no effect and ±100 for the full control effect; potency is read from the fitted curve at half-maximal effect.
Structure (SMILES),outcome,"activity change, negative = cytotoxicity",Potency
CC(=O)O[C@@H]1[C@H](O[C@@H]2O[C@@H](CO)[C@H](O)[C@H]2O)[C@@H](O[C@@H]2O[C@@H](C)[C@H](O[C@@H]3OC[C@@H](O)[C@H](O)[C@H]3O)[C@@H](O)[C@H]2O)[C@H](OC(=O)[C@]23CCC(C)(C)C[C@H]2C2=CCC4[C@@]5(C)CC[C@H](O[C@@H]6O[C@H](C(=O)O)[C@@H](O)[C@H](O)[C@H]6O[C@@H]6O[C@H](CO)[C@H](O)[C@H](O)[C@H]6O)[C@@](C)(C=O)C5CC[C@@]4(C)[C@]2(C)CC3)O[C@@H]1C (some centres undefined),inactive [at 9.29 µM],–,–
CC(C)CC1NC(=O)C2CC3(O)c4ccccc4NC3N2C1=O (centres undefined),inactive,–,–
COc1cc2nc(N3CCCC3)nc(NCCCCCN3CCCC3)c2cc1OC,–,-14.8%,–
CCC(C)C1NC(=O)C2CCCN2C(=O)C(NC(C)=O)C(C)OC(=O)C(Cc2ccc(OC)cc2)N(C)C(=O)C2CCCN2C(=O)C(C(C)C)NC1=O (centres undefined) (Ac-TPIVP[NMeY](Me); ester 1-C; configuration not given here),–,-5% [at 17.3 µM],–
CC[C@H](NC(=O)[C@H](CS(=O)(=O)CC1CC1)N[C@@H](c1ccc(F)cc1)C(F)(F)F)C(=O)C(=O)NC1CC1,–,-17.1%,–
Cc1[nH]c2ccccc2c1CCNC(=O)c1ccccc1F,–,-4.47%,–
C[C@@H]1O[C@@H](O[C@H]2[C@H](OC(=O)[C@]34CCC(C)(C)C[C@H]3C3=CCC5[C@@]6(C)CC[C@H](O[C@@H]7O[C@H](C(=O)O)[C@@H](O)[C@H](O)[C@H]7O[C@@H]7O[C@H](CO)[C@H](O)[C@H](O)[C@H]7O)[C@@](C)(C=O)C6CC[C@@]5(C)[C@]3(C)C[C@H]4O)O[C@H](C)[C@H](O[C@@H]3O[C@H](C)[C@H](O)[C@H](O)[C@H]3O)[C@@H]2O)[C@H](O)[C@H](O)[C@H]1O[C@@H]1OC[C@@H](O)[C@H](O[C@@H]2O[C@H](CO)[C@@H](O)[C@H](O)[C@H]2O)[C@H]1O (some centres undefined),inactive [at 5.11 µM],–,–
CCCC(=O)O[C@@H]1[C@@H]2[C@@H](OC(C)=O)[C@]3(C)C(=O)[C@H]4[C@@H](OC(C)=O)C(C)(C)C[C@H]4[C@]3(C)C(=O)[C@@]2(OC(C)=O)C[C@@H]1C,–,-15.9% [at 17.3 µM],–
C=C(C(=O)OC)C1C(O)CC2(C)C(O)CCC(=O)C2C1O (centres undefined),–,0.374%,–
CC(O)/C=C/C1(O)C(C)C(O[C@@H]2O[C@H](CO)[C@@H](O)[C@H](O)[C@H]2O)C(O)CC1(C)C (some centres undefined),inactive [at 17.3 µM],–,–
C=C(C(=O)O)C1CC(O)C2(C)CCCC(=C)C2C1 (centres undefined),–,9.08%,–
COc1cc(Br)c(S(=O)(=O)Nc2ccc(C(F)(F)F)c(O[C@@H]3CCN(C)C3)c2)cc1OC,–,-25.2%,–
NC(=O)c1cccc2cn(-c3ccc(C4CCCNC4)cc3)nc12 (centres undefined),–,-23.4%,–
CC1(C(=O)O)CCCC2(C)C3=CCC4CC3(CCC12)CC4CO (centres undefined),–,-6.69%,–
O=C(Nc1ccccc1)N1CCN(Cc2ccc3ccccc3n2)CC1,–,-11.9%,–
C#CCN(Cc1cc2c(=O)n(C)c(CN3CCN(C)CC3)nc2cc1Cl)c1ccc(C(=O)NCc2cccnc2)cc1,–,–,0.259 µM (active)
O=C(O)c1cc(I)ccc1NC(=O)[C@H](Cc1ccccc1)NCc1ccccc1,–,6.68%,–
CCOc1ccc(S(=O)(=O)n2c(C)nc3ccccc32)cc1,–,-19.3% [at 17.3 µM],–
O=C(Nc1ccc(S(=O)(=O)C(F)(F)F)cc1)C1=CCN(c2ncccc2C(F)(F)F)CC1,–,–,14.6 µM (active)
C/C=C1\[C@H](OC2OC(COC3OC(CO)C(O)C(O)C3O)C(O)C(O)C2O)OC=C(C(=O)OC)[C@H]1CC(=O)OCCc1ccc(O)cc1 (some centres undefined),–,1.76% [at 17.3 µM],–

Structure (SMILES),outcome,"activity change, negative = cytotoxicity",Potency
O=C(Nc1nc2ccccc2n1CCc1ccccc1)c1ccccc1,–,-9.76%,–
COC(=O)C1=COC(O[C@@H]2O[C@H](CO)[C@@H](O)[C@H](O)[C@H]2O)[C@H]2[C@@H]1[C@H](OC(=O)CCc1ccc(O)cc1)C[C@]2(C)O (some centres undefined),–,3.69% [at 17.3 µM],–
COc1ccc2cc(C(C)C(=O)Oc3ccc(C(N)=S)cc3)ccc2c1 (centres undefined),–,6.8%,–
Cc1ccc(C(=O)N(CCCN)C(c2nc3cc(Cl)ccc3c(=O)n2Cc2ccccc2)C(C)C)cc1 (centres undefined),–,–,0.517 µM (active)
CC1CCC2(OC1)OC1CC3C4CC=C5CC(O)CC(O[C@@H]6OC[C@@H](O)[C@H](O)[C@H]6O)C5(C)C4CCC3(C)C1(O)C2C (some centres undefined),–,3.36% [at 17.3 µM],–
Clc1cc2c(NC3CCCC3)nnc(-c3ccncc3)c2cc1Cl,–,-18.6% [at 17.3 µM],–
CS(=O)(=O)N1CCC(NC(=O)c2[nH]ncc2NC(=O)c2c(Cl)cccc2Cl)CC1,–,–,9.2 µM (active)
COc1cc2c(cc1O)CC[C@H]1[C@@H]2CC[C@]2(C)[C@H](O)CC[C@@H]12,–,–,1.3 µM (active)
CC1=C(CO)C(=O)O[C@@H]([C@@H](C)[C@H]2CC[C@H]3[C@@H]4C[C@H]5O[C@]56[C@@H](O)C=CC(=O)[C@]6(C)[C@H]4CC[C@]23C)C1,–,–,2.52 µM (active)
CCC(C)C(=O)OC1CC(O)C23C4OCC5(C(O)CC2C1(C)C(O)O4)C3C(=O)C(O)C1(C)C(O)(c2ccoc2)CC2OC251 (centres undefined),inactive [at 17.3 µM],–,–
C/C(=C/CO)CC[C@@H]1[C@@](C)(O)CCC2C(C)(C)CCC[C@]21C (some centres undefined),–,-7.26%,–
NC1CCCCN(c2c(F)cc3c(=O)c(C(=O)O)cn(C4CC4)c3c2Cl)C1 (centres undefined),inactive [at 17.3 µM],–,–
C=C1CC[C@H]2[C@@](C)(CCC(O)[C@@]2(C)CO)[C@@H]1CCC1=CCOC1=O (some centres undefined),–,-20%,–
C[C@H]1[C@H](O)O[C@@H]2O[C@@]3(C)CC[C@H]4[C@H](C)CC[C@@H]1[C@@]24OO3,–,–,11.6 µM (active)
CC[C@H](CO)Nc1nc(NCc2ccc(-c3ccccn3)cc2)c2ncn(C(C)C)c2n1,–,–,0.231 µM (active)
Cc1cc(C)c(CNC(=O)c2cc(-c3ccc(CN4CCOCC4)cc3)cc3c2cnn3C2CCCC2)c(=O)[nH]1,–,-26.4%,–
COc1cc2ncnc(Nc3ccc(F)c(Cl)c3)c2cc1NC(=O)/C=C/CN1CCCCC1,–,–,10.3 µM (active)
Cc1[nH]nc(C(F)(F)F)c1Cc1sc2c(c1C(=O)N1C[C@](C)(O)CO1)c(=O)n(C)c(=O)n2C(C)C,–,7.5%,–
OC/C=C/c1ccc(O[C@@H]2O[C@H](CO)[C@@H](O)[C@H](O)[C@H]2O)cc1,–,-0.22%,–
